The list is not random: actives were taken first. Their share in the collection is about 1.8%.
MLL AF4-AF9 inh – blocks AF4 peptide binding to human AF9 | AlphaScreen, biotin-AF4 peptide binding to FLAG-AF9 | inhibition, % at 10 µM | actives 0.47% (n = 350,000) | AID 651704;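 active = every replicate reaching a set inhibition limit, whatever the replicate mean, cut at about 25% in these data; inconclusive = mean inhibition reaches that limit but some replicates miss it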;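 also: 0% = plate neutral control median and 100% = total signal loss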
Target sequence (P42568 whole entry, looked up): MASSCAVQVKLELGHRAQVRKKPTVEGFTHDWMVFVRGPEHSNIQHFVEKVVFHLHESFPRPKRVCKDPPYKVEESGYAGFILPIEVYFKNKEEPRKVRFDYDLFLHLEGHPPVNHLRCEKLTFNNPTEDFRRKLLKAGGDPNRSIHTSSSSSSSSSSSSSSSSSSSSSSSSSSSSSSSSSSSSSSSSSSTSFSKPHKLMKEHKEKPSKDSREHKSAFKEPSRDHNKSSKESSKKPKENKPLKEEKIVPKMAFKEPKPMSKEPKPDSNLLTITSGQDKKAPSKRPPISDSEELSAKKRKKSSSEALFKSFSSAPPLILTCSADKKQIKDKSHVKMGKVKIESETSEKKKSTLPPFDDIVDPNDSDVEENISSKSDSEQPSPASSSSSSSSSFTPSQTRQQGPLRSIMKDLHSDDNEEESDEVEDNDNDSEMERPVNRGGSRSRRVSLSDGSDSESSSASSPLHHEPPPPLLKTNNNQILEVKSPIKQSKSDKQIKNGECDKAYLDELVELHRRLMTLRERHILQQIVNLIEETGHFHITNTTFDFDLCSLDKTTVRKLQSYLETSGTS
DENV2 CPE – inhibitors of DENV2 cytopathic effect; CPE inhibition, % at 9.99 µM; AID 651640; actives 1.7% (n = 350,000); DENV2-infected cells, cytopathic effect rescue, plate reader; in the data active = CPE inhibition above about 20%, passing the limit was not always enough; inconclusive = no clear call, values can overlap the other calls; tested in BHK-21 cells;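 also: 0% = median of neutral control wells and 100% = median of positive control wells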
ERp5 inh – inhibitors of human ERp5; inhibition, % at 9.99 µM; Q15084; AID 651711; actives 0.05% (n = 350,000); ERp5 insulin aggregation, absorbance 650 nm, 90 min;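 active = mean replicate inhibition above about 25%, with every replicate also reaching it, limit read from the data, passing the limit was not always enough; inconclusive = only one of those two criteria met; inactive = neither criterion met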
PDI inh – blocks human protein disulfide isomerase activity; actives 0.052% (n = 350,000); PDI insulin aggregation turbidity, A650, 90 min; inhibition, % at 10 µM; P07237;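 active = mean inhibition across replicates of 30% or more, whatever share of single replicates reach that level; inconclusive = mean inhibition below 30% while every single replicate reaches 30%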
ERAP1 inh – ERAP1 (human) enzyme inhibition; inhibition, % at 10.7 µM; actives 0.15% (n = 340,000); recombinant ERAP1, Leu-AMC fluorescence, 60 min; AID 652197;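 active = mean replicate inhibition of at least 30%, or all replicates individually reaching that 30% level; inactive = mean below 30% and not every replicate reaching it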;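 also: 0% = neutral control wells and 100% = L-leucinethiol positive control wells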
* hit, by the source's call; ? = inconclusive; · = no result given; ! = a repeat was not active.

SMILES | MLL AF4-AF9 inh | DENV2 CPE | ERp5 inh | PDI inh | ERAP1 inh
CCCN(CC1CCCO1)C(=O)c1cc(COc2cccc(OC)c2)on1 (stereo unspecified) | -1.8 | -2.7 | 11.8 | 11.1 | -1.2
COc1ccc(-c2csc(C(C)(O)c3ccc(F)c(F)c3)n2)cc1OC (stereo unspecified) | 0.0 | 21.1* | 4.8 | 15.7 | 4.6
Cc1ccccc1S(=O)(=O)N1CC[C@@H]2[C@@H](CO)Nc3ccc(-c4ccccc4F)cc3[C@@H]21 | 3.6 | 42.0* | 2.3 | · | -1.0
CO[C@@H]1CN(C)C(=O)c2cc(NC(C)=O)ccc2OC[C@H](C)N(Cc2nccs2)C[C@@H]1C | -6.1 | 58.7* | -1.0 | · | 4.2
C[C@@H]1CN([C@H](C)CO)C(=O)Cc2cc(NS(=O)(=O)c3ccccc3)ccc2O[C@@H]1CN(C)CC1CCCCC1 | 2.6 | -8.1 | 1.6 | · | 1.0
C[C@H]1CN([C@@H](C)CO)C(=O)Cc2cc(NC(=O)NC3CCCCC3)ccc2O[C@@H]1CN(C)Cc1ccc(-c2ccccc2)cc1 | -1.4 | 30.8* | -10.2 | · | 0.2
C[C@@H]1CN([C@H](C)CO)C(=O)Cc2cc(NC(=O)CCC(F)(F)F)ccc2O[C@H]1CN(C)C(=O)NC1CCCCC1 | -1.2 | 3.6 | -10.4 | · | 0.6
Cc1ccc2oc3c(c(=O)c2c1)C(c1cccc(Cl)c1)N(CCCN1CCOCC1)C3=O (stereo unspecified) | 3.8 | 54.6* | 0.2 | -7.5 | ·
Cc1cc2ccc3ccccc3c2cc1CN(C)C | · | 3.8 | 5.2 | 4.4 | -2.8
Fc1cccc(-c2ccc(C3[C@@H]4CN(Cc5cncnc5)C[C@H]3N4)cc2)c1 (stereo partly specified) | · | 28.1*! | · | · | ·
C[C@H](CO)N1C[C@H](C)[C@@H](CN(C)Cc2ccccc2)Oc2c(NS(=O)(=O)c3ccc(Cl)cc3)cccc2C1=O | 0.1 | 1.5 | 0.0 | · | 0.3
CC(C)C[C@@H](CN1CCC[C@@H]1CN1C(=O)C(=O)NC[C@@H]1Cc1ccccc1)N1C[C@H](Cc2ccc(O)cc2)N(CCc2ccccc2)C(=O)C1=O | -0.7 | -7.2 | 4.2 | 47.9* | 0.9
CCc1cc(C(=O)OC)c(NC(=O)CN2CCN(C(=O)c3ccco3)CC2)s1 | 0.5 | -7.5 | -10.1 | 0.0 | 1.8
CN(C)c1ccc2c(c1)[C@H]1C[C@H](CC(=O)NCC3CC3)O[C@H](CO)[C@H]1O2 | -9.7 | 0.9 | -0.6 | · | -1.2
CC(=O)c1ccc(C(=O)Nc2ccc3c(c2)C(=O)NC3=O)cc1 | -2.7 | -5.6 | 5.7 | -13.8 | -4.5
C[C@H]1CCCCO[C@H](CN(C)S(=O)(=O)c2ccc(Cl)cc2)[C@@H](C)CN([C@@H](C)CO)C(=O)c2cc(NC(=O)Cc3ccccc3)ccc2O1 | 1.5 | 108.7* | -4.5 | · | 2.7
C[C@@H]1CN([C@@H](C)CO)C(=O)c2cc(C#CC3CCCC3)cnc2O[C@H]1CN(C)C(=O)C1CC1 | 0.5 | 27.5* | 2.4 | · | -0.8
Cc1noc(C)c1S(=O)(=O)Nc1ccc2c(c1)C(=O)N([C@H](C)CO)C[C@H](C)[C@H](CN(C)C)OCCCC[C@H](C)O2 | -4.4 | 0.3 | 2.1 | · | 1.3
COC(=O)[C@]12CCCCC=C1N(CCC1=CCCCC1)C(=O)[C@H](CC(=O)NCc1ccc(OC)c(OC)c1)C2 | -0.2 | 3.8 | -5.6 | · | 1.4
O=C(C[C@@H]1C[C@H]2c3cc(NC(=O)Nc4ccccc4F)ccc3O[C@H]2[C@H](CO)O1)NCC1CC1 | 3.2 | 27.4* | -1.7 | · | 3.8
CCCNC(=O)NC[C@@H]1[C@@H](c2ccc(C3=CCCC3)cc2)[C@@H](CO)N1C(=O)CC | -0.5 | 115.6* | -2.4 | · | 0.1
O=C(O)[C@@H]1[C@@H](CO)[C@@H]2Cn3c(ccc(-c4cncnc4)c3=O)[C@@H]2N1C(=O)C1CCC1 | -1.1 | 0.2 | -6.6 | · | -1.0
CCOC(=O)[C@]12CCCC=C1N(Cc1ccc3c(c1)OCO3)C(=O)[C@H](CC(=O)NCCCCc1ccccc1)C2 | 1.4 | 50.3* | -0.7 | · | -2.3
CS(=O)(=O)N(CC(=O)N1CCOCC1)c1ccc(Cl)cc1 | -3.1 | 4.8 | -8.7 | 4.3 | -3.9
C[C@@H]1CN([C@H](C)CO)S(=O)(=O)c2ccc(C3=CCCC3)cc2O[C@H]1CN(C)C(=O)c1ccncc1 | -1.3 | 44.8* | -3.3 | · | 2.9
SMILES | MLL AF4-AF9 inh | DENV2 CPE | ERp5 inh | PDI inh | ERAP1 inh
COc1ccc(CN(C)C[C@@H]2OCCCC[C@@H](C)Oc3ccc(NS(=O)(=O)c4cccs4)cc3C(=O)N([C@H](C)CO)C[C@@H]2C)cc1 | 2.9 | -10.7 | -1.4 | · | -77.3
CCC(=O)Nc1ccc2c(c1)OC[C@H](C)N(Cc1cccnc1)C[C@@H](C)[C@@H](OC)CN(C)C2=O | -22.2 | -8.2 | 5.2 | · | -3.7
C[C@H](CO)N1C[C@H](C)[C@H](CN(C)Cc2ccc(-c3ccccc3)cc2)Oc2ccc(NC(=O)NC3CCCCC3)cc2CC1=O | 0.2 | 22.0* | -6.4 | · | 1.9
Cc1ccc(S(=O)(=O)N2CCOCC2)cc1C(=O)Nc1cccc(C(=O)NC2CC2)c1 | 0.8 | -8.8 | 4.3 | 11.2 | -6.2
CCCCNC(=O)c1onc(CSc2cccc(OCC)c2)c1C(=O)O | -3.8 | 24.0* | 8.5 | -2.1 | ·
CCC(C)[C@H](NS(=O)(=O)c1ccc(C)cc1)C(=O)N1CCC(C(=O)N2CCC(C(=O)OC)CC2)CC1 (stereo partly specified) | -0.3 | 82.3* | -6.1 | · | 20.8
C#CCOCCOCCOCCNc1nc(N2CCN(C(=O)[C@H](CO)n3cc([C@@H](N)C(C)C)nn3)CC2)nc(N2CCN(C(=O)[C@H](CCCCN)n3cc([C@@H](N)[C@H](C)CC)nn3)CC2)n1 | 41.8* | · | -6.1 | 0.9 | -4.9
CC(C)NC(=O)Nc1ccc2c(c1)C(=O)N([C@H](C)CO)C[C@H](C)[C@@H](CN(C)Cc1ccc(Cl)c(Cl)c1)O2 | -3.2 | -4.5 | 3.2 | · | 2.6
Cc1ccc2c(c1)c1c3n2CCN(CC#N)C3CCC1 (stereo unspecified) | 3.7 | -7.3 | -1.5 | -2.8 | 3.2
COc1ccc(CN(C)C[C@@H]2Oc3c(NC(=O)Nc4ccccc4)cccc3C(=O)N([C@H](C)CO)C[C@H]2C)cc1 | -1.2 | 29.5* | -1.3 | · | -3.7
C[C@H]1CN([C@@H](C)CO)C(=O)Cc2cc(N(C)C)ccc2O[C@H]1CN(C)Cc1ccc(-c2ccccc2)cc1 | 44.2* | 4.4 | -0.4 | · | 0.4
CCNC(=O)C[C@H]1C=C[C@@H](NC(=O)C2CCOCC2)[C@@H](CO)O1 | -0.1 | -4.7 | -6.6 | · | 0.1
COc1ccc(-c2noc3c2-c2nc(-c4ccccc4)sc2CC3)cc1 | -11.0 | -2.8 | 2.4 | 1.7 | 4.2
O=C(C[C@@H]1CC[C@H]2[C@@H](COC[C@@H](O)CN2C(=O)Nc2ccc(Cl)c(Cl)c2)O1)NCc1ccc(Cl)cc1 | -0.8 | -15.8 | -2.1 | · | -3.0
Cc1noc(C)c1NC(=O)Nc1ccc2c(c1)CC(=O)N([C@H](C)CO)C[C@H](C)[C@H](CN(C)C(=O)Nc1cccc3ccccc13)O2 | 4.0 | 63.3* | -11.1 | · | 2.5
CC(C)NC(=O)N(C)C[C@@H]1Oc2ncc(-c3ccccc3F)cc2C(=O)N([C@H](C)CO)C[C@@H]1C | -3.9 | -1.2 | -9.7 | · | -0.2
CN(C)C(=O)c1ccc(-c2ccccc2[C@@H]2[C@@H](CO)N(C(=O)C3CCCCC3)[C@H]2C#N)cc1 | -1.4 | 28.6* | -2.8 | · | 0.6

Screening results: PubChem BioAssay, Broad Institute
